Sampled rows, rich in hits. Any-hit rate of the full collection: about 5.7%.
PI4K2A block: PI4K2A (human) kinase inhibition; Q9BTU6; purified PI4K2A, ADP-Glo luminescence, 1 h; hits give low values; activity change, negative = inhibition, % at 76.9 µM; 420,000 tested, 0.13% active; in the data active = activity change below about -50%; inconclusive = mostly about -30% to -49%;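 also: -100% = wells without enzyme as full effect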
Target sequence (Q9BTU6 whole entry, looked up): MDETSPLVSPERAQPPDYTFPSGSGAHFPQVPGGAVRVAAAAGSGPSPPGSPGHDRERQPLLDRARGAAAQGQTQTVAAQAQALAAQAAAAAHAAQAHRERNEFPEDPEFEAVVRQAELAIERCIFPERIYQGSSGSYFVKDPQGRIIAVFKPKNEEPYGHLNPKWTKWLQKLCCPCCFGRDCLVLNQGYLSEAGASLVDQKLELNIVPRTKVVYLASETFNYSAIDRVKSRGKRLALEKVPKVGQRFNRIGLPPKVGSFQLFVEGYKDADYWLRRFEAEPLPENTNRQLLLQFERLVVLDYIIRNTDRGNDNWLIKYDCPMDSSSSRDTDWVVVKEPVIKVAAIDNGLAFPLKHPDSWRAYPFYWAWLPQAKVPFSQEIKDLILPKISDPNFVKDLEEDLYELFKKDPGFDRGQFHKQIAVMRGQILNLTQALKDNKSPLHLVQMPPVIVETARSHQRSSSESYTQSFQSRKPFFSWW
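PI4K2A activity was measured by ADP-Glo luminescence: enzyme (4 ug/mL stock) and phosphatidylinositol (1.2 mM stock) in Tris pH 7.5/MgCl2/EGTA/Triton X-100 buffer were reacted with ATP (300 microM stock) for one hour at ambient temperature.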
Nrf2 inh: Nrf2 pathway inhibition; Potency, µM (top dose mostly 46 µM), for the others: top-dose activity change, negative = inhibition, actives largely listed as inhibitors; 360,000 tested, 2.1% active; A549 ARE-Fluc reporter, luciferase luminescence, 18-24 h; also: potency is read from the fitted curve at half-maximal effect; nearly all actives have a fitted effect of over 60% in size
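Quantitative HTS in A549 cells stably bearing an antioxidant response element-firefly luciferase construct. Inhibition of Nrf2-driven transcription was scored by luminescence after 18-24 h of compound exposure at 37 °C.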
KB-V1 MDR tox: kills drug-selected multidrug resistant KB-V1 cells. KB-V1 MDR cells viability, CellTiter-Glo, 72 h. 400,000 tested, 3.4% active. AID 1347076. Potency, µM (doses to about 46.1 µM), most hits filed as cytotoxic; also: potency is read from the fitted curve at half-maximal effect; nearly all actives have a fitted effect of over 60% in size
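Potencies derive from concentration-effect curves fitted to normalized luminescence (CellTiter-Glo) of KB-V1 cells treated for 72 h at 37 degrees C in phenol-red-free DMEM containing 10% FBS.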
A549 tox: kills or reduces viability of A549 cells in Nrf2 counter-screen; A549 ARE-Fluc cells, CellTiter-Fluor viability, 18-24 h; Potency, µM (titrated, usually from 46 µM), for inactives: at the highest dose activity change, negative = cytotoxicity, actives largely listed as inhibitors; 390,000 tested, 0.16% active; also: potency is read from the fitted curve at half-maximal effect
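A549 ARE-Fluc cells in 5% FBS OPTI-MEM, 5000 cells/well, rested 2 h then exposed to compounds in concentration-response for 18-24 h at 37 °C. Viability by CellTiter-Fluor fluorescence (Ex 405/Em 525) after 30 min; luciferase luminescence (BugLite, 15 min, RT) read afterwards.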
KB-3-1 tox: KB-3-1 parental cell cytotoxicity | 400,000 tested, 1.4% active | KB-3-1 viability, CellTiter-Glo ATP luminescence, 72 h | AID 1347075 | Potency, µM (top dose mostly 46.1 µM), actives largely listed as cytotoxic; also: potency is read from the fitted curve at half-maximal effect; nearly all actives have a fitted effect of over 60% in size
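72 h, 37 °C compound treatment of KB-3-1 parental cells; CellTiter-Glo added, 10 min, luminescence read. Data corrected against DMSO-only plates and normalized before curve fitting.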
Giardia kill: Giardia lamblia killing | Giardia lamblia trophozoite viability | activity change, % at 7.66 µM, hits read low | 340,000 tested, 0.15% active | AID 540267; in the data active = activity change below about -80%; inconclusive = between about -30% and that limit;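 also: parasites exposed to compound for two days anaerobically before the ATP read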
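Giardia lamblia trophozoites (100 cells/well) were incubated with compounds for 48 h at 37 deg C under anaerobic conditions. Viability was read as ATP content by one-step luminescence after 15-30 min at room temperature.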
* marks the source's active call; other numbers are inactive results; i = inactive; ? = inconclusive; . = no result given. Unless noted, calls follow the shape of the dose curve; as a rule, active = well fitted curve in the direction sought with a large enough effect; inconclusive = small, poorly fitted or top-dose-only effect, or another doubt; inactive = no such curve, though single readings can be large; an effect the other way counts as inactive or inconclusive. Unless noted, % is scaled to controls: 0 for no effect and ±100 for the full control effect.

SMILES	PI4K2A block	Nrf2 inh	KB-V1 MDR tox	A549 tox	KB-3-1 tox	Giardia kill
COc1cccc(C(=O)/C=C/c2ccc(OCC#N)c(OC)c2)c1	14	?	?	-21%	?	9
CC(C)(C)C(=O)COC(=O)c1c2c(nc3ccccc13)CCC2	-4	-7%	i	-4%	i	10
Clc1ccc(Nc2ccc(NCc3ccccc3)nn2)cc1	-4	17%	16µM*	-6%	i	1
Cc1ccc(NC(=O)COc2cccc3c2OC(C)(C)C3)c(O)c1	2	8%	18µM*	-5%	i	12
CCOC(=O)Cn1c(-c2cccnc2Cl)nc2cc(Cl)c(Cl)cc21	3	6%	21µM*	-8%	i	-13
CCOC(=O)c1ccc(NC(=O)Nc2ccc3c(c2)OCCO3)cc1	-7	?	15µM*	-28%	?	22
Cn1c(SCC(=O)c2ccc3c(c2)Cc2ccccc2-3)nnc1-c1cccc(N)c1	-2	9%	16µM*	1%	i	21
CCOc1ccc(Nc2oc(/C=C/c3cc(OC)c(OC)c(OC)c3)nc2C#N)cc1	-6	-1%	.	-14%	.	.
C=COC(=O)NC1CCc2cc(OC)c(OC)c(OC)c2-c2ccc(SC)c(=O)cc21 (stereo not given)	0	3%	?	-5%	0.0065µM*	4
O=C(Nc1cccc(S(=O)(=O)NC2=NCCCCC2)c1)c1ccc(Cl)cc1	0	15µM*	?	-20%	?	10
CCCCN1C[C@@H](COCc2ccccc2)Oc2cccc(F)c2S1(=O)=O	0	.	.	.	.	.
Cc1ccc2c(C)ccnc2c1	.	.	i	.	i	.
CC1CCc2cc(F)cc3c2N1C(=O)C(C(=O)Nc1cnccn1)C3=O (stereo not given)	.	24%	i	-3%	i	?
CCCN1CNc2c(c(=O)[nH]c(=S)n2CCc2c(Cl)cccc2Cl)C1	-2	3%	.	0%	.	-8
N#Cc1nc(N)nc(N2CCCCC2)n1	.	18µM*	i	1%	i	-21
C/C(=N\NC(=O)CSc1nnc(-c2ccccc2)n1-c1ccc(C)cc1)c1ccc(-c2ccccc2)cc1	-2	.	.	.	.	.
O=C(CSc1nnnn1-c1ccccc1)Nc1ccccc1	-2	-13%	i	4%	i	4
CC1CCN(C(=O)CSc2nnc3c(n2)[nH]c2ccccc23)CC1	0	8.2µM*	16µM*	-24%	?	-7
CCOC(=O)CNc1ccc(C(=O)OCC)cc1[N+](=O)[O-]	4	-5%	i	2%	i	-21
COc1ccc(Cn2c(CCC(=O)NCc3ccco3)nc3cccnc32)cc1	-1	4%	21µM*	0%	i	2
CC(=O)C1(C(=O)NC2CCCC2)CC(c2ccccc2C(F)(F)F)=NO1 (stereo not given)	4	.	.	.	.	.
C=CCN1C(=O)[C@@H](CC(=O)NCCCN2CCCC2=O)[C@]2(C(=O)OC)CCCCC=C12	-3	.	.	.	.	.
C=CCn1c(SCc2ccc(C#N)cc2)nnc1-c1ccc(C)cc1	8	21µM*	i	3%	i	15
CC[C@@H]1[C@H]2CCCC(=O)N3CC[C@@H](C[C@@H]1OC(=O)Nc1ccc4c(c1)OCO4)[C@@H]23	.	.	i	.	i	.
CC(=O)c1ccc(NC(=O)CCc2c(C)nn(-c3ccc4nncn4n3)c2C)cc1	-2	.	.	5%	.	.
c1ccc(-c2nnc(SCc3nc4ccccc4[nH]3)n2Cc2ccco2)nc1	7	10%	2.6µM*	-4%	i	-9
O=C(Nc1ccc(-c2ccccc2)cc1)c1ccccc1	-4	-17%	i	0%	21µM*	7
COc1ccc(-c2cc(C(F)(F)F)nc(SCC(=O)N(C)Cc3cn(C)nc3C)n2)cc1OC	2	?	18µM*	-1%	?	5

Source: PubChem BioAssay
